# Measurements taken from the supplement of paper PMC4466140.
# B1: unnamed (peptide)
# chain: PSRRDSLSIPRAVDA
# Molecular target: AgAbp1
# Experiment: SPOT peptide array binding signal intensity (averaged, normalized) (arbitrary units (background-subtracted, floor 0; scale differs between SH3 domains)); higher = stronger binding of the SH3 domain to the peptide
# How it was run: (§1)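 GST-SH3 fusions from four yeast species, purified on glutathione Sepharose, were incubated at 10 μg/ml overnight at 4°C on membranes of synthetic 15-mer peptides in which cysteines were replaced with serines. Binding signal is the normalized, background-subtracted spot intensity averaged over replicates, in domain-specific arbitrary units.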
row,Binder,SPOT peptide array binding signal intensity
1,B1,≤ 0

# Molecular target: AgBbc1
# Experiment: as above
# How it was run: as §1
row,Binder,SPOT peptide array binding signal intensity
1,B1,41.5

# Molecular target: AgBem1-D1
# Experiment: as above
# How it was run: as §1
row,Binder,SPOT peptide array binding signal intensity
1,B1,56

# Molecular target: AgBzz1-D1
# Experiment: as above
# How it was run: as §1
row,Binder,SPOT peptide array binding signal intensity
1,B1,17

# Molecular target: AgBzz1-D2
# Experiment: as above
# How it was run: as §1
row,Binder,SPOT peptide array binding signal intensity
1,B1,30

# Molecular target: AgCyk3
# Experiment: as above
# How it was run: as §1
row,Binder,SPOT peptide array binding signal intensity
1,B1,≤ 0

# Molecular target: AgFus1
# Experiment: as above
# How it was run: as §1
row,Binder,SPOT peptide array binding signal intensity
1,B1,5

# Molecular target: AgHof1
# Experiment: as above
# How it was run: as §1
row,Binder,SPOT peptide array binding signal intensity
1,B1,10

# Molecular target: AgHse1
# Experiment: as above
# How it was run: as §1
row,Binder,SPOT peptide array binding signal intensity
1,B1,14.5

# Molecular target: AgLsb1
# Experiment: as above
# How it was run: as §1
row,Binder,SPOT peptide array binding signal intensity
1,B1,13.5

# Molecular target: AgLsb4
# Experiment: as above
# How it was run: as §1
row,Binder,SPOT peptide array binding signal intensity
1,B1,2.5

# Molecular target: AgMyo5
# Experiment: as above
# How it was run: as §1
row,Binder,SPOT peptide array binding signal intensity
1,B1,≤ 0

# Molecular target: AgNbp2
# Experiment: as above
# How it was run: as §1
row,Binder,SPOT peptide array binding signal intensity
1,B1,6

# Molecular target: AgRvs167
# Experiment: as above
# How it was run: as §1
row,Binder,SPOT peptide array binding signal intensity
1,B1,1.67

# Molecular target: AgSho1
# Experiment: as above
# How it was run: as §1
row,Binder,SPOT peptide array binding signal intensity
1,B1,≤ 0

# Molecular target: AgSla1-D1-D2
# Experiment: as above
# How it was run: as §1
row,Binder,SPOT peptide array binding signal intensity
1,B1,0.5

# Molecular target: AgSla1-D3
# Experiment: as above
# How it was run: as §1
row,Binder,SPOT peptide array binding signal intensity
1,B1,0.5

# Molecular target: CaAbp1-D1
# Experiment: as above
# How it was run: as §1
row,Binder,SPOT peptide array binding signal intensity
1,B1,≤ 0

# Molecular target: CaAbp1-D2
# Experiment: as above
# How it was run: as §1
row,Binder,SPOT peptide array binding signal intensity
1,B1,25

# Molecular target: CaBbc1
# Experiment: as above
# How it was run: as §1
row,Binder,SPOT peptide array binding signal intensity
1,B1,354

# Molecular target: CaBem1-D1
# Experiment: as above
# How it was run: as §1
row,Binder,SPOT peptide array binding signal intensity
1,B1,4

# Molecular target: CaBzz1-D1
# Experiment: as above
# How it was run: as §1
row,Binder,SPOT peptide array binding signal intensity
1,B1,123

# Molecular target: CaBzz1-D2
# Experiment: as above
# How it was run: as §1
row,Binder,SPOT peptide array binding signal intensity
1,B1,93

# Molecular target: CaCyk3
# Experiment: as above
# How it was run: as §1
row,Binder,SPOT peptide array binding signal intensity
1,B1,3

# Molecular target: CaFus1
# Experiment: as above
# How it was run: as §1
row,Binder,SPOT peptide array binding signal intensity
1,B1,65

# Molecular target: CaHof1
# Experiment: as above
# How it was run: as §1
row,Binder,SPOT peptide array binding signal intensity
1,B1,1

# Molecular target: CaHse1
# Experiment: as above
# How it was run: as §1
row,Binder,SPOT peptide array binding signal intensity
1,B1,≤ 0

# Molecular target: CaLsb1
# Experiment: as above
# How it was run: as §1
row,Binder,SPOT peptide array binding signal intensity
1,B1,≤ 0

# Molecular target: CaLsb4
# Experiment: as above
# How it was run: as §1
row,Binder,SPOT peptide array binding signal intensity
1,B1,≤ 0

# Molecular target: CaMyo5
# Experiment: as above
# How it was run: as §1
row,Binder,SPOT peptide array binding signal intensity
1,B1,1.5

# Molecular target: CaNbp2
# Experiment: as above
# How it was run: as §1
row,Binder,SPOT peptide array binding signal intensity
1,B1,28.5

# Molecular target: CaRvs167
# Experiment: as above
# How it was run: as §1
row,Binder,SPOT peptide array binding signal intensity
1,B1,0.5

# Molecular target: CaRvs167-3
# Experiment: as above
# How it was run: as §1
row,Binder,SPOT peptide array binding signal intensity
1,B1,1

# Molecular target: CaSho1
# Experiment: as above
# How it was run: as §1
row,Binder,SPOT peptide array binding signal intensity
1,B1,8

# Molecular target: CaSla1-D1-D2
# Experiment: as above
# How it was run: as §1
row,Binder,SPOT peptide array binding signal intensity
1,B1,≤ 0

# Molecular target: CaSla1-D3
# Experiment: as above
# How it was run: as §1
row,Binder,SPOT peptide array binding signal intensity
1,B1,1.25

# Molecular target: ScAbp1
# Experiment: as above
# How it was run: as §1
row,Binder,SPOT peptide array binding signal intensity
1,B1,≤ 0

# Molecular target: ScBbc1
# Experiment: as above
# How it was run: as §1
row,Binder,SPOT peptide array binding signal intensity
1,B1,8.5

# Molecular target: ScBem1-D1
# Experiment: as above
# How it was run: as §1
row,Binder,SPOT peptide array binding signal intensity
1,B1,57

# Molecular target: ScBzz1-D1
# Experiment: as above
# How it was run: as §1
row,Binder,SPOT peptide array binding signal intensity
1,B1,22

# Molecular target: ScBzz1-D2
# Experiment: as above
# How it was run: as §1
row,Binder,SPOT peptide array binding signal intensity
1,B1,19

# Molecular target: ScCyk3
# Experiment: as above
# How it was run: as §1
row,Binder,SPOT peptide array binding signal intensity
1,B1,2

# Molecular target: ScFus1
# Experiment: as above
# How it was run: as §1
row,Binder,SPOT peptide array binding signal intensity
1,B1,≤ 0

# Molecular target: ScHof1
# Experiment: as above
# How it was run: as §1
row,Binder,SPOT peptide array binding signal intensity
1,B1,≤ 0

# Molecular target: ScHse1
# Experiment: as above
# How it was run: as §1
row,Binder,SPOT peptide array binding signal intensity
1,B1,≤ 0

# Molecular target: ScLsb1
# Experiment: as above
# How it was run: as §1
row,Binder,SPOT peptide array binding signal intensity
1,B1,≤ 0

# Molecular target: ScLsb2
# Experiment: as above
# How it was run: as §1
row,Binder,SPOT peptide array binding signal intensity
1,B1,3.5

# Molecular target: ScLsb3
# Experiment: as above
# How it was run: as §1
row,Binder,SPOT peptide array binding signal intensity
1,B1,4

# Molecular target: ScLsb4
# Experiment: as above
# How it was run: as §1
row,Binder,SPOT peptide array binding signal intensity
1,B1,11.5

# Molecular target: ScMyo3
# Experiment: as above
# How it was run: as §1
row,Binder,SPOT peptide array binding signal intensity
1,B1,0.5

# Molecular target: ScMyo5
# Experiment: as above
# How it was run: as §1
row,Binder,SPOT peptide array binding signal intensity
1,B1,4.5

# Molecular target: ScNbp2
# Experiment: as above
# How it was run: as §1
row,Binder,SPOT peptide array binding signal intensity
1,B1,1

# Molecular target: ScPex13
# Experiment: as above
# How it was run: as §1
row,Binder,SPOT peptide array binding signal intensity
1,B1,1

# Molecular target: ScRvs167
# Experiment: as above
# How it was run: as §1
row,Binder,SPOT peptide array binding signal intensity
1,B1,≤ 0

# Molecular target: ScSho1
# Experiment: as above
# How it was run: as §1
row,Binder,SPOT peptide array binding signal intensity
1,B1,14

# Molecular target: ScSla1-D1-D2
# Experiment: as above
# How it was run: as §1
row,Binder,SPOT peptide array binding signal intensity
1,B1,≤ 0

# Molecular target: ScSla1-D3
# Experiment: as above
# How it was run: as §1
row,Binder,SPOT peptide array binding signal intensity
1,B1,22.2

# Molecular target: SpAbp1-D1
# Experiment: as above
# How it was run: as §1
row,Binder,SPOT peptide array binding signal intensity
1,B1,8

# Molecular target: SpBbc1
# Experiment: as above
# How it was run: as §1
row,Binder,SPOT peptide array binding signal intensity
1,B1,3

# Molecular target: SpBzz1-D1
# Experiment: as above
# How it was run: as §1
row,Binder,SPOT peptide array binding signal intensity
1,B1,116
